Calls of active or inactive are those of the source. Unless noted, no rule for the calls is given here.

Assay [1] can be described thus: compounds binding Alexa647 anti-His antibody – biochemical, small-molecule microarray, 635 nm fluorescence, artefact control for SMM control protein annotation, primary screen (AID 1128).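 Also: score merges feature fluorescence with signal-to-noise for each printed compound spot.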 The settings on record: higher = more signal.
Assay [2] deals with Human papillomavirus type 1a E7 protein (residues 1-88). Nature of the assay: HPV1a E7 small-molecule binders, primary screen, biochemical, small-molecule microarray, residues 1-88, 635 nm (AID 1129). The settings on record: small-molecule microarray binding, fluorescence 635 nm; higher = more signal.
The target in assay [3] is Focal adhesion kinase 1 (Homo sapiens) (UniProt Q05397). Nature of the assay: PTK2 protein binding on printed compound slides – biochemical, small-molecule microarray, 635/667 nm fluorescence, BSA, DTT, primary screen (AID 1130).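 Also: composite of spot emission at 667 nm and signal to noise over triplicate slides.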 The settings on record: 635 nm fluorescence, higher = more signal.
Chain of Focal adhesion kinase 1 (Homo sapiens) (Q05397 whole entry, looked up): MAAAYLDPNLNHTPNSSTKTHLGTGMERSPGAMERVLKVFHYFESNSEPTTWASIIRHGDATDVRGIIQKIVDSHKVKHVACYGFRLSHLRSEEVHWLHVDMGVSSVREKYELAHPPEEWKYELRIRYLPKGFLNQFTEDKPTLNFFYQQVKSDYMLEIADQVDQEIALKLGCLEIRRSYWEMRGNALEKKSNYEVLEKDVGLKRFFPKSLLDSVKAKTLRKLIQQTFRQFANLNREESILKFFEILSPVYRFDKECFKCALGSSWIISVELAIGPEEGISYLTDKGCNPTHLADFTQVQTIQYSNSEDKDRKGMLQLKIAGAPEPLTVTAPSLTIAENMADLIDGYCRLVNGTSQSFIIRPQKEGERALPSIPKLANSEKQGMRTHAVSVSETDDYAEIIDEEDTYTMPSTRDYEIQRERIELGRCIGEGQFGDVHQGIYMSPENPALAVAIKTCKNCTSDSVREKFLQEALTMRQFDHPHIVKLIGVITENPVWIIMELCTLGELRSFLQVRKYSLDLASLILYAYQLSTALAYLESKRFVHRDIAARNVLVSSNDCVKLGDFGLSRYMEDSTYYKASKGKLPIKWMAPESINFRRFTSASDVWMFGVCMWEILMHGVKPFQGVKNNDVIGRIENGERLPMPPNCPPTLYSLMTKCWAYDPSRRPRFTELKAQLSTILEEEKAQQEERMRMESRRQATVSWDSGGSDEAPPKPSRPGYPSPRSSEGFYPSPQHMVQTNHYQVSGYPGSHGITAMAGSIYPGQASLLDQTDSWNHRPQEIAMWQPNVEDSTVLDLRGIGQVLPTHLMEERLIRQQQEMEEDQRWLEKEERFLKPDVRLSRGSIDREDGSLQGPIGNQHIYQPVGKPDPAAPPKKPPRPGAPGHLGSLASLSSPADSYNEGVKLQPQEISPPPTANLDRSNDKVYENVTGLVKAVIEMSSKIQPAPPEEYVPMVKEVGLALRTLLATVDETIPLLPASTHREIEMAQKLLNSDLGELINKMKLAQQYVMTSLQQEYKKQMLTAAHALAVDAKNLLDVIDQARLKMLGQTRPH
In assay [4] the test system is Fibrinogen (Alexa647-labelled). Kind of assay: Alexa647-fibrinogen binding to printed small molecules – biochemical, small-molecule microarray, 635/667 nm fluorescence, artefact control for SMM control-protein annotation, profiling panel (AID 1131).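 Also: z-score merges 667 nm fluorescence with per-spot signal-to-noise over triplicate slides.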 The settings on record: fibrinogen-A647 binding fluorescence, higher = more signal.
For assay [5], the target named is Follistatin (Homo sapiens) (UniProt P19883). Kind of assay: FST protein binding to printed compounds – biochemical, small-molecule microarray, 635/667 nm fluorescence, primary screen (AID 1132). The settings on record: 635 nm fluorescence, higher = more signal.
Chain of Follistatin (Homo sapiens) (P19883 whole entry, looked up): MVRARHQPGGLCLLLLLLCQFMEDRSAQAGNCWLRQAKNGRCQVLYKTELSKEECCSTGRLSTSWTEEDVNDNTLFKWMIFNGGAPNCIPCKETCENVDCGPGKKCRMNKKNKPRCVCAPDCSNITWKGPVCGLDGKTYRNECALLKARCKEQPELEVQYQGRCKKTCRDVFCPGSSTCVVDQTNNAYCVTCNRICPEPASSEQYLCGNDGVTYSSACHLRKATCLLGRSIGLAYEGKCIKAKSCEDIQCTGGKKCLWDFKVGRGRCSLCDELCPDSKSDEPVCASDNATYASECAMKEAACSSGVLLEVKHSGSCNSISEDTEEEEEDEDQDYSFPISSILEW
Assay [6] concerns the target Fibroblast growth factor 2 (Homo sapiens) (UniProt P09038). Nature of the assay: basic fibroblast growth factor binding to printed compounds – biochemical, small-molecule microarray, 635/667 nm fluorescence, primary screen (AID 1133). The following applies: FGF2, fluorescence 635/667, higher = more signal.
Assay [7] can be described thus: JC-1 mitochondrial potential readout, lung cancer cells – cell-based, A549, JC-1 fluorescence, basal, 24 h, 100 nL, profiling panel (AID 1138).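 Also: A549 lung adenocarcinoma cells under basal conditions with no added stimulus; test concentration not given here.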 The following applies: higher = more signal.
In a further assay the test system is Lefty1. Kind of assay: Lefty1 protein binding to printed compounds – biochemical, small-molecule microarray, 635/667 nm fluorescence, primary screen (AID 1139). The settings on record: fluorescence 635/667, higher = more signal.
Assay [8] deals with wheat germ agglutinin (Triticum aestivum), Alexa647-labelled. Nature of the assay: Alexa647-WGA lectin binding to printed small molecules – biochemical, small-molecule microarray, 635/667 nm fluorescence, artefact control for SMM control-protein annotation, profiling panel (AID 1140).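 Also: score merges 667 nm feature emission with signal to noise over triplicate slides.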 The following applies: WGA-A647 binding, 635 nm fluorescence, higher = more signal.
The target in assay [9] is Luciferin 4-monooxygenase (Photinus pyralis) (UniProt P08659). Nature of the assay: inhibition of purified Photinus pyralis luciferase – biochemical, luminescence, purified enzyme, 2006 set, primary screen (AID 1141).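 Also: cell-free assay with purified firefly luciferase at 100 ng per well in PBS; test concentration not given here.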 The following applies: purified firefly luciferase, SteadyGlo luminescence, 30 min; higher = more signal, called active from +8 up or from −8 down.
Chain of Luciferin 4-monooxygenase (Photinus pyralis) (P08659 whole entry, looked up): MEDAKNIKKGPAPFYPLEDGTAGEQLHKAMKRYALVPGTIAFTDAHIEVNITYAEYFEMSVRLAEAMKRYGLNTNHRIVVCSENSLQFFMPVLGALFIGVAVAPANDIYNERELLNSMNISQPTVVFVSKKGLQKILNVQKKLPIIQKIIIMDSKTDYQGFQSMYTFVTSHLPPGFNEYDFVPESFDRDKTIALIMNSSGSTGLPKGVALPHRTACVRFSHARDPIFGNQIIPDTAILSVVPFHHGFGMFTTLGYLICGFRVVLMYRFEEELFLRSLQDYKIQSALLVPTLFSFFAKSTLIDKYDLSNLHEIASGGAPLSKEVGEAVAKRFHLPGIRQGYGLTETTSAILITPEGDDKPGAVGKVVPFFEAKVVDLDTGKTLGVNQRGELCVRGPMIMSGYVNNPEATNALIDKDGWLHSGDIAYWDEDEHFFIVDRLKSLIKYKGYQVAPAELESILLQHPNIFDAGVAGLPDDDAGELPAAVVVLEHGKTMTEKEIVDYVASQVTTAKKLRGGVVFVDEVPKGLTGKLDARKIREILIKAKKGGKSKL
Assay [10] concerns Wnt5a (protein binding on small-molecule microarray). Kind of assay: small molecules binding Wnt5a protein – biophysical, small-molecule microarray, 635/667 nm fluorescence, primary screen (AID 1142).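 Also: fluorescence read at 667 nm with signal to noise per printed feature.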 The settings on record: 635 nm fluorescence, higher = more signal.
Assay [11] in a line: ATP-based viability of Huh7 replicon cells – cell-based, CellTiter-Glo luminescence, basal, 48 h, cytotoxicity control for HCV replication inhibitor project, primary screen (AID 1143).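 Also: Huh7 hepatoma cells carrying a hepatitis C replication reporter with no stimulus; test concentration not given here.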 The following applies: higher = more signal, called active from +8 up or from −8 down. On the technique in general: In antiviral work, replicon cells carry a viral genome segment that copies itself.

Assay [12] is described as follows: Pseudomonas biofilm growth suppression – PAO1 strain, BacTiter-Glo luminescence, LB-PBS, primary screen (AID 1144). The following applies: P. aeruginosa PAO1 biofilm, 12 h, higher = more signal.
Assay [13] is described as follows: basal CRE-LacZ reporter activity in PC12 – cell-based, unstimulated, primary screen (AID 1145). The following applies: no forskolin, luminescence, 4.5 h, higher = more signal, called active from +8 up or from −8 down.
Assay [14] can be described thus: forskolin-driven CRE-LacZ activity in PC12 – cell-based, CRE-LacZ reporter, forskolin-stimulated, primary screen (AID 1146).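 Also: PC12 cells with 6xCRE LacZ reporter stimulated by forskolin 10 µM; beta-galactosidase reporter signal reflecting CREB driven transcription.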 The following applies: luminescence, 4.5 h, higher = more signal, called active from +8 up or from −8 down.
In assay [15] the target is Streptavidin (Streptomyces avidinii) (UniProt P22629). Kind of assay: compounds binding control protein streptavidin – biophysical, small-molecule microarray, 635/667 nm fluorescence, artefact control for SMM compound annotation, primary screen (AID 1147).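 Also: signal reflects streptavidin binding to arrayed compounds as a control protein.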 The settings on record: higher = more signal.
Chain of Streptavidin (Streptomyces avidinii) (P22629 whole entry, looked up): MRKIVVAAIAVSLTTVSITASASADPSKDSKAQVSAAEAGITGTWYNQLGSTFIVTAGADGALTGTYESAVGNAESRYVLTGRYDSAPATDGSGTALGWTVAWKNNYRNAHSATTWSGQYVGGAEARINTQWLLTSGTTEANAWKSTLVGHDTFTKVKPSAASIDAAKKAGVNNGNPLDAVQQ
Assay [16] can be described thus: probe aInhba binding on compound microarray – biochemical, small-molecule microarray, 635/667 nm fluorescence, primary screen (AID 1148).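 Also: score merges 667nm spot fluorescence with signal-to-noise for antibody binding to printed compounds.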 The following applies: higher = more signal.
Assay [17] addresses Torsin-1A (Homo sapiens) (UniProt O14656). Kind of assay: TOR1A wild-type binding on microarray – cell lysate, small-molecule microarray, lysate, 635/667 nm, primary screen (AID 1149). The following applies: COS7 hTOR1A-WT lysate, 635 nm fluorescence, higher = more signal.
Assay [18] shares this target. Kind of assay: torsin A mutant lysate binding on microarrays – cell lysate, small-molecule microarray, COS7 lysate, 635/667 nm fluorescence, primary screen (AID 1150).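 Also: score pools 667 nm emission and signal to noise measuring lysate protein binding.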 The settings on record: COS7 hTOR1A mutant lysate, 635 nm fluorescence, higher = more signal.
In assay [19] the test system is Sonic hedgehog protein (Shh). Kind of assay: Sonic hedgehog microarray binding compounds – biochemical, small-molecule microarray, 635/667 nm fluorescence, primary screen (AID 1151).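 Also: Shh protein binding to compounds spotted on small-molecule microarray slides; score combines spot fluorescence intensity with signal-to-noise across triplicate slides.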 The following applies: 635 nm fluorescence, higher = more signal.

Chain of Torsin-1A (Homo sapiens) (O14656 whole entry, looked up): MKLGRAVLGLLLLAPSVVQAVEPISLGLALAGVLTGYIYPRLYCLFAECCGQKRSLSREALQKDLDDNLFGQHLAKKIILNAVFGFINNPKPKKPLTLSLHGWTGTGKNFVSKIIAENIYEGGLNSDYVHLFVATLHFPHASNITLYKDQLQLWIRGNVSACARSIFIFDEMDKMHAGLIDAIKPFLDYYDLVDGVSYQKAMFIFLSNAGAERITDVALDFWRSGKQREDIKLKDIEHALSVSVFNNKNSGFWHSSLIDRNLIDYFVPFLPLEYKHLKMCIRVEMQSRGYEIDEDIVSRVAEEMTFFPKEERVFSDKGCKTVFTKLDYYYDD
Chain of Fibroblast growth factor 2 (Homo sapiens) (P09038 whole entry, looked up): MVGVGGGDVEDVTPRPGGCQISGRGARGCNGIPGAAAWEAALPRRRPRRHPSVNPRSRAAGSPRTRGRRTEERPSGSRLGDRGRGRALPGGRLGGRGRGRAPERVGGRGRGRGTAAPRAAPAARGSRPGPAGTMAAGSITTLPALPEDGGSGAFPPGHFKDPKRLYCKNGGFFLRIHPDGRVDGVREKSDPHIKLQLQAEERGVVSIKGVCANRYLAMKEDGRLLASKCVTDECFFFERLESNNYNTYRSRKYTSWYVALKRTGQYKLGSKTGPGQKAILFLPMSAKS

As for `C=CCOC(=O)[C@@H]1[C@H]2C(=O)O[C@H](c3ccccc3)[C@H](c3ccccc3)N2[C@H](c2ccc(OCCOC(=O)[C@H]3C[C@H]4C(=O)N[C@@H](CC(C)C)C(=O)N4[C@H]3c3ccc(O)cc3)cc2)[C@@]12C(=O)Nc1ccc(I)cc12`, the composite z-score in assay [1] is 2.17; in [2], 1.19; in assay [3], 0.538; in [4], 0.623; in assay [5] it was 1.5; in assay [6], 1.87. Further, the composite z-score is 1.52 in the assay with Lefty1; 0.747 in assay [8]; 0.504 in assay [10]; 0.324 in assay [15]; -0.102 in assay [16]; 1.33 with Torsin-1A (Homo sapiens) [17]. For the same compound, the composite z-score with Torsin-1A (Homo sapiens) [18] was found to be 1.33; in assay [19] it was 1.97. Also, the z-score in [7] is -0.176; in assay [9] it was -0.646 (inactive); in assay [11], -0.141 (inactive); in assay [12], 0.0488 (inactive); in assay [13] it was 0.277 (inactive); in [14], -1.14 (inactive).

On to `COCCCNC(=O)[C@@]1(Sc2ccc(C)cc2)CC(=O)N(C2Cc3ccccc3C2)[C@@H]1c1ccc(CO)cc1I`, for which the composite z-score was -0.961 in [1]; -1.01 in assay [2]; -1.01 in [3]; -1.07 in assay [4]; -1.01 in [5]; -1.19 in assay [6]. The composite z-score was -1.68 in the assay on Lefty1; -0.0708 in [8]; -0.572 in assay [10]; -0.962 in [15]; -0.157 in assay [16]; -0.475 with Torsin-1A (Homo sapiens) [17]. Also, the figures for the composite z-score (in the assay with Torsin-1A (Homo sapiens) [18]; in [19]) were -1.29 and -0.59, respectively. Besides, the z-score is 0.314 in [7]; 0.553 (inactive) in [9]; -0.712 (inactive) in [11]; -0.141 (inactive) in assay [12]; 0.0909 (inactive) in assay [13]; 0.555 (inactive) in assay [14].

For the compound `CCOC(=O)[C@@H]1[C@@H]2C(=O)N(CC)C(=O)[C@@H]2C[C@@H]1Sc1ccccc1`, the composite z-score came out at 1.62 in assay [1]; 1.2 in assay [2]; 0.592 in [3]; 0.462 in [4]; 0.329 in [5]; 0.0435 in assay [6]. Besides, the composite z-score worked out at 0.307 with Lefty1; 0.402 in assay [8]; 0.202 in assay [10]; 0.603 in assay [15]; 0.0357 in [16]; 0.592 with Torsin-1A (Homo sapiens) [17]. The composite z-score amounted to 0.975 with Torsin-1A (Homo sapiens) [18] and 0.209 in [19]. In addition, the z-score in [7] was -1.24; in [9], 1.4 (inactive); in assay [11], 0.371 (inactive); in assay [12] it was -0.868 (inactive); in assay [13] it was 0.136 (inactive); in assay [14], 1.04 (inactive).

With `CCOC(=O)C[C@H]1[C@H](OC(=O)Cc2ccc3c(c2)OCO3)[C@@H](NC(=O)C2CCCCC2)c2cc(OCCCO)ccc2N1C(=O)c1ccc2ccccc2n1`, the composite z-score in [1] was 0.0779; in assay [2], 0.684; in assay [3], 0.309; in [4], 0.581; in assay [5], 1.39; in assay [6], 1.71. Further, the composite z-score in the assay with Lefty1 was 0.816; in assay [8], -0.176; in assay [10] it was 0.305; in assay [15], 0.658; in [16], -0.0361; with Torsin-1A (Homo sapiens) [17], 0.392. For the same compound, the composite z-score is 0.172 with Torsin-1A (Homo sapiens) [18] and 1.39 in assay [19]. For the same compound, the z-score was -0.678 in assay [7]; 0.862 (inactive) in assay [9]; -3.34 (inactive) in [11]; -0.273 (inactive) in assay [12]; 6.45 (inactive) in assay [13]; 0.871 (inactive) in [14].

On to `NC(=O)N1C(=O)C2C(C1=O)C1C=C(CCCO)C2C(c2cccs2)N1Cc1cc2c(cc1Br)OCO2` (stereo not given), for which the composite z-score in assay [1] is 2.23; in [2], -0.212; in assay [3], 1.67; in assay [4] it was 0.87; in assay [5], 0.192; in assay [6], -0.681. Also, the composite z-score was 0.574 in the assay with Lefty1; 0.851 in assay [8]; -0.25 in assay [10]; 1.13 in assay [15]; -0.0983 in [16]; -0.164 with Torsin-1A (Homo sapiens) [17]. The values for the composite z-score (with Torsin-1A (Homo sapiens) [18]; in assay [19]) were 0.279 and 0.0313, respectively. The z-score was 0.707 in assay [7]; -0.062 (inactive) in assay [9]; -0.477 (inactive) in assay [11]; -0.584 (inactive) in assay [12]; 0.424 (inactive) in assay [13]; -0.298 (inactive) in assay [14].

For the origin of these results see PubChem BioAssay.
